Results as given in PubChem BioAssay.
Active and inactive are the calls of the source. Rule as the data show it, unless noted: active = inhibition above about 44%; inactive = the rest.

Molecular target: Steroidogenic factor 1 (Homo sapiens) (UniProt Q13285)
Assay: inverse agonism at SF1 nuclear receptor – cell-based, luminescence, high throughput, counter-screen for LRH-1 inverse agonist project (AID 651614);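 also: cells cotransfected with StAR promoter reporter and SF1 expression vector; 0% = vehicle on cells with receptor and 100% = vehicle on cells lacking receptor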
Settings: cell-based SF1 luciferase reporter, at 3.6 µM, active compounds read high

Sequence of Steroidogenic factor 1 (Homo sapiens) (Q13285 whole entry, looked up): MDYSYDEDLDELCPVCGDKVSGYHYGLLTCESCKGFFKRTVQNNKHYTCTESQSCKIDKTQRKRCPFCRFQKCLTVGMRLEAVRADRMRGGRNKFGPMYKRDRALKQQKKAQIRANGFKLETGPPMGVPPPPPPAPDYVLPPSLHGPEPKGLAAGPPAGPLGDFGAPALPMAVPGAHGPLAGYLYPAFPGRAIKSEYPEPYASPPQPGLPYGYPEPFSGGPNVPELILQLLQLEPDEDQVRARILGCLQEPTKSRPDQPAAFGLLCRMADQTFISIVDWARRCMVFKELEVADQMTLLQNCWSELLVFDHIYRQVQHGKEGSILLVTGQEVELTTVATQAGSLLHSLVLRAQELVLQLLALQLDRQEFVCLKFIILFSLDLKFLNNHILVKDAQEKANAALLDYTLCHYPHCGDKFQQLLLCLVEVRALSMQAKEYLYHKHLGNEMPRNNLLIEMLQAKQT

| Compound | inhibition |
| --- | --- |
| CCOc1ccc(NC(=O)COC(=O)COc2cccc3c2OC(C)(C)C3)cc1 | 60.5% (active) |
| COc1ccc(C2=Nn3c(nnc3-c3ccccc3OC)SC2)cc1OC1CCOC1 (stereo not drawn) | 71.1% (active) |
| COc1ccc(-c2ccc(C(=O)NCc3ccncc3)c3occc23)c(C)c1 | 70.1% (active) |
| CN(Cc1cccs1)c1nc(-c2cccnc2)nc2ccccc12 | 43% (active) |
| COc1ccc(OC)c(-n2c(-c3ccc(S(C)(=O)=O)cc3)cc(C=O)c2C)c1 | 55.3% (active) |
| CCOc1ccc(NC(=O)CN2C(=O)NC(C)(c3ccc(OC(F)F)cc3)C2=O)cc1 (stereo not drawn) | 59.2% (active) |
| CCCc1cc(=O)oc2cc(OCC(=O)NC3CC(C)(C)NC(C)(C)C3)ccc12 | 45.7% (active) |
| CCCC(=O)Nc1sc2c(c1C(=O)Nc1ccccn1)CCCC2 | 53.8% (active) |
| O=[N+]([O-])c1ccc(N2CCCCC2)nc1N1CCCCC1 | 51.2% (active) |
| CCc1cc(=O)oc2c(C)c(OCC(=O)NC3CC(C)(C)NC(C)(C)C3)ccc12 | 56.1% (active) |
| Cc1ccccc1NC(=S)NCc1ccc2[nH]c3c(c2c1)CCCC3 | 28.9% (inactive) |
| CCN(CC)c1nc(C)c(C(C)=O)cc1C#N | 57% (active) |
| COCCSc1ccccc1C(=O)NCc1ccc2c(c1)OCO2 | 48.9% (active) |
| O=C(NNc1ccc([N+](=O)[O-])cc1[N+](=O)[O-])c1ccco1 | 60% (active) |
| COc1cc(C2CC(=O)c3c([nH]c(C(=O)OCCOC(C)C)c3C)C2)cc(OC)c1OC (stereo not drawn) | 56.8% (active) |
| CCN1C(=O)c2cccc3c(NC(=O)c4ccc(S(=O)(=O)N(C)C)cc4)ccc1c23 | 46.2% (active) |
| O=C1C=C(N2CCCCCC2)C2(CCCCC2)O1 | 55% (active) |
| Cn1c(=O)n(C)c2cc(NC(=O)CCl)ccc21 | 61.5% (active) |
| Cc1c(Cl)cccc1NC(=O)CS(=O)(=O)c1ccccc1 | 55.5% (active) |
| CC(=O)c1ccc(NC(=O)CSc2nc3[nH]ncc3c(=O)[nH]2)cc1 | 50.8% (active) |

| Compound | inhibition |
| --- | --- |
| CCCN(CC(=O)Nc1ccccc1C)CC(=O)Nc1ccc(Br)cc1F | 51.6% (active) |
| CCS(=O)(=O)Nc1cccc(-c2ccc3nnc(-c4cccnc4)n3n2)c1 | 49.5% (active) |
| COc1cc(-c2nc(C(=O)NCC3CCCO3)cc3c2[nH]c2ccccc23)cc(OC)c1OC (stereo not drawn) | 39.1% (inactive) |
| Cn1c(SCC(=O)Nc2ccc3nc(SCC(=O)NC4CC4)sc3c2)nnc1-c1ccccc1 | 61.5% (active) |
| Cc1c(Cl)cccc1NC(=O)CSc1nnc(C)n1CC1CCCO1 (stereo not drawn) | 14.9% (inactive) |
| O=C(Nc1cccnc1)c1ccc([N+](=O)[O-])s1 | 51% (active) |
| Cc1ccc(S(=O)(=O)N2CC(O)CC2C(=O)OCC(=O)Nc2ccc([N+](=O)[O-])cc2C(F)(F)F)cc1C (stereo not drawn) | 56% (active) |
| Cc1sc(NC(=O)C(C)C)c(C(=O)Nc2ccccc2)c1C | 45.9% (active) |
| COc1ccc(-n2c(N)c(C(=O)NCc3cccnc3)sc2=S)cc1 | 50.4% (active) |
| CCOc1ccc(NC(=O)CSc2nc3ccccc3c(=O)n2CCCC(=O)NCC2CCCO2)cc1 (stereo not drawn) | 40.1% (inactive) |
| Cc1ccc(Cn2nc(C)c(NC(=O)c3noc4c3CCCCC4)c2C)cc1 | 50.7% (active) |
| Cc1nn(Cc2ccc(Cl)cc2)c(C)c1NC(=O)c1cc(C(C)C)on1 | 64.8% (active) |
| COc1cc(N)c(Cl)cc1C(=O)OCC(=O)N1c2ccccc2NC(=O)C1(C)C | 11.5% (inactive) |
| Cn1c(SCC(=O)Nc2ccc(N3CCOCC3)cc2)nnc1-c1ccco1 | 49.4% (active) |
| CCn1c2ccccc2c2cc(/C=N/n3cn[nH]c3=S)ccc21 | 34.3% (inactive) |
| C[C@H](CO)N1C[C@H](C)[C@H](CN(C)Cc2ccncc2)Oc2cc(-c3ccccc3F)ccc2S1(=O)=O | 64.6% (active) |
| O=[N+]([O-])c1ccc(-n2cnc3ccccc32)c([N+](=O)[O-])c1 | 62.1% (active) |
| COCCNc1ccc([N+](=O)[O-])cc1C(=O)NC1CCCc2ccccc21 (stereo not drawn) | 53.5% (active) |
| O=C(Cn1ccc(=O)[nH]c1=O)c1ccc([N+](=O)[O-])o1 | 14.9% (inactive) |

Tested on: not listed separately
Assay: compounds suppressing VP16-driven luciferase signal – cell-based, luminescence, high throughput, counter-screen for LRH-1 inverse agonist project (AID 651615; in the data active = inhibition above about 33%)
Settings: Gal4-VP16 luciferase reporter cells, at 3.6 µM, active compounds read high

| Compound | inhibition |
| --- | --- |
| CCOc1ccc(NC(=O)COC(=O)COc2cccc3c2OC(C)(C)C3)cc1 | -1.47% (inactive) |
| COc1ccc(C2=Nn3c(nnc3-c3ccccc3OC)SC2)cc1OC1CCOC1 (stereo not drawn) | 19.3% (inactive) |
| COc1ccc(-c2ccc(C(=O)NCc3ccncc3)c3occc23)c(C)c1 | 46.4% (active) |
| CN(Cc1cccs1)c1nc(-c2cccnc2)nc2ccccc12 | 5.14% (inactive) |
| COc1ccc(OC)c(-n2c(-c3ccc(S(C)(=O)=O)cc3)cc(C=O)c2C)c1 | -41.9% (inactive) |
| CCOc1ccc(NC(=O)CN2C(=O)NC(C)(c3ccc(OC(F)F)cc3)C2=O)cc1 (stereo not drawn) | -30.5% (inactive) |
| CCCc1cc(=O)oc2cc(OCC(=O)NC3CC(C)(C)NC(C)(C)C3)ccc12 | 2.6% (inactive) |
| CCCC(=O)Nc1sc2c(c1C(=O)Nc1ccccn1)CCCC2 | 5.28% (inactive) |
| O=[N+]([O-])c1ccc(N2CCCCC2)nc1N1CCCCC1 | 13.4% (inactive) |
| CCc1cc(=O)oc2c(C)c(OCC(=O)NC3CC(C)(C)NC(C)(C)C3)ccc12 | 3.79% (inactive) |
| Cc1ccccc1NC(=S)NCc1ccc2[nH]c3c(c2c1)CCCC3 | 9.36% (inactive) |
| CCN(CC)c1nc(C)c(C(C)=O)cc1C#N | 12% (inactive) |
| COCCSc1ccccc1C(=O)NCc1ccc2c(c1)OCO2 | 2.27% (inactive) |
| O=C(NNc1ccc([N+](=O)[O-])cc1[N+](=O)[O-])c1ccco1 | 3.35% (inactive) |
| COc1cc(C2CC(=O)c3c([nH]c(C(=O)OCCOC(C)C)c3C)C2)cc(OC)c1OC (stereo not drawn) | 43.3% (active) |
| CCN1C(=O)c2cccc3c(NC(=O)c4ccc(S(=O)(=O)N(C)C)cc4)ccc1c23 | -41.4% (inactive) |
| O=C1C=C(N2CCCCCC2)C2(CCCCC2)O1 | -9.31% (inactive) |
| Cn1c(=O)n(C)c2cc(NC(=O)CCl)ccc21 | -101% (inactive) |
| Cc1c(Cl)cccc1NC(=O)CS(=O)(=O)c1ccccc1 | -1.09% (inactive) |
| CC(=O)c1ccc(NC(=O)CSc2nc3[nH]ncc3c(=O)[nH]2)cc1 | -6.29% (inactive) |

| Compound | inhibition |
| --- | --- |
| CCCN(CC(=O)Nc1ccccc1C)CC(=O)Nc1ccc(Br)cc1F | 1.69% (inactive) |
| CCS(=O)(=O)Nc1cccc(-c2ccc3nnc(-c4cccnc4)n3n2)c1 | -31.6% (inactive) |
| COc1cc(-c2nc(C(=O)NCC3CCCO3)cc3c2[nH]c2ccccc23)cc(OC)c1OC (stereo not drawn) | 2.55% (inactive) |
| Cn1c(SCC(=O)Nc2ccc3nc(SCC(=O)NC4CC4)sc3c2)nnc1-c1ccccc1 | 2.96% (inactive) |
| Cc1c(Cl)cccc1NC(=O)CSc1nnc(C)n1CC1CCCO1 (stereo not drawn) | -6.95% (inactive) |
| O=C(Nc1cccnc1)c1ccc([N+](=O)[O-])s1 | 11.1% (inactive) |
| Cc1ccc(S(=O)(=O)N2CC(O)CC2C(=O)OCC(=O)Nc2ccc([N+](=O)[O-])cc2C(F)(F)F)cc1C (stereo not drawn) | -5.69% (inactive) |
| Cc1sc(NC(=O)C(C)C)c(C(=O)Nc2ccccc2)c1C | -9.75% (inactive) |
| COc1ccc(-n2c(N)c(C(=O)NCc3cccnc3)sc2=S)cc1 | -1.03% (inactive) |
| CCOc1ccc(NC(=O)CSc2nc3ccccc3c(=O)n2CCCC(=O)NCC2CCCO2)cc1 (stereo not drawn) | -6.22% (inactive) |
| Cc1ccc(Cn2nc(C)c(NC(=O)c3noc4c3CCCCC4)c2C)cc1 | -1.13% (inactive) |
| Cc1nn(Cc2ccc(Cl)cc2)c(C)c1NC(=O)c1cc(C(C)C)on1 | 16% (inactive) |
| COc1cc(N)c(Cl)cc1C(=O)OCC(=O)N1c2ccccc2NC(=O)C1(C)C | -12.3% (inactive) |
| Cn1c(SCC(=O)Nc2ccc(N3CCOCC3)cc2)nnc1-c1ccco1 | -17.8% (inactive) |
| CCn1c2ccccc2c2cc(/C=N/n3cn[nH]c3=S)ccc21 | -3.24% (inactive) |
| C[C@H](CO)N1C[C@H](C)[C@H](CN(C)Cc2ccncc2)Oc2cc(-c3ccccc3F)ccc2S1(=O)=O | 11.1% (inactive) |
| O=[N+]([O-])c1ccc(-n2cnc3ccccc32)c([N+](=O)[O-])c1 | 9.79% (inactive) |
| COCCNc1ccc([N+](=O)[O-])cc1C(=O)NC1CCCc2ccccc21 (stereo not drawn) | 12.8% (inactive) |
| O=C(Cn1ccc(=O)[nH]c1=O)c1ccc([N+](=O)[O-])o1 | -16.8% (inactive) |
